Paper PMC5540273 (PLoS ONE, 2017)

Assays:
Details in all cases: concentration: 1 μM,replicates: in singlicate; n = 1
[1] = tested on: RPS6KA4(Kin.Dom.1-N-terminal)
[2] = tested on: RPS6KA4(Kin.Dom.2-C-terminal)
[3] = tested on: RPS6KA5(Kin.Dom.1-N-terminal)
[4] = tested on: RPS6KA5(Kin.Dom.2-C-terminal)
[5] = tested on: T1, RSK1(Kin.Dom.1-N-terminal)
T1 construct: gene RPS6KA1

[6] = tested on: T2, RSK1(Kin.Dom.2-C-terminal)
T2 construct: gene RPS6KA1

[7] = tested on: T3, RSK2(Kin.Dom.1-N-terminal)
T3 construct: gene RPS6KA3

[8] = tested on: T4, RSK2(Kin.Dom.2-C-terminal)
T4 construct: gene RPS6KA3

[9] = tested on: T5, RSK3(Kin.Dom.1-N-terminal)
T5 construct: gene RPS6KA2

[10] = tested on: T6, RSK3(Kin.Dom.2-C-terminal)
T6 construct: gene RPS6KA2

[11] = tested on: T7, RSK4(Kin.Dom.1-N-terminal)
T7 construct: gene RPS6KA6

[12] = tested on: T8, RSK4(Kin.Dom.2-C-terminal)
T8 construct: gene RPS6KA6

S6K1 = tested on: S6K1
SBK1 = tested on: SBK1
SGK2 = tested on: SGK2
SGK3 = tested on: SGK3
SGK = tested on: SGK
SIK2 = tested on: SIK2
SIK = tested on: SIK
SLK = tested on: SLK
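Also: KINOMEscan kinase panel screen.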

## COC(=O)c1cccc(NC(=O)NC2CCN(c3ccnc(NCc4ccc(F)cc4)n3)CC2)c1 [GSK1379860]
[1]
  %Inh: 7%
[2]
  %Inh: 0%
[3]
  %Inh: 7%
[4]
  %Inh: 0%
[5]
  %Inh: 18%
[6]
  %Inh: 0%
[7]
  %Inh: 0%
[8]
  %Inh: 9%
[9]
  %Inh: 3%
[10]
  %Inh: 0%
[11]
  %Inh: 0%
[12]
  %Inh: 0%
S6K1
  %Inh: 0%
SBK1
  %Inh: 32%
SGK2
  %Inh: 0%
SGK3
  %Inh: 0%
SGK
  %Inh: 0%
SIK2
  %Inh: 0%
SIK
  %Inh: 5%
SLK
  %Inh: 2%

## NC(=O)c1ccc(-c2cc3ncnc(SCC(=O)O)c3s2)cc1
[1]
  %Inh: 0%
[2]
  %Inh: 24%
[3]
  %Inh: 7%
[4]
  %Inh: 0%
[5]
  %Inh: 0%
[6]
  %Inh: 0%
[7]
  %Inh: 1%
[8]
  %Inh: 0%
[9]
  %Inh: 2%
[10]
  %Inh: 7%
[11]
  %Inh: 0%
[12]
  %Inh: 0%
S6K1
  %Inh: 15%
SBK1
  %Inh: 0%
SGK2
  %Inh: 0%
SGK3
  %Inh: 0%
SGK
  %Inh: 0%
SIK2
  %Inh: 7%
SIK
  %Inh: 6%
SLK
  %Inh: 10%

## COc1cc2c(Nc3ccc(NC(=O)c4ccccc4)cc3)ncnc2cc1OCCCN1CCOCC1 [GSK301329]
[1]
  %Inh: 20%
[2]
  %Inh: 0%
[3]
  %Inh: 0%
[4]
  %Inh: 0%
[5]
  %Inh: 11%
[6]
  %Inh: 0%
[7]
  %Inh: 0%
[8]
  %Inh: 1%
[9]
  %Inh: 0%
[10]
  %Inh: 0%
[11]
  %Inh: 0%
[12]
  %Inh: 0%
S6K1
  %Inh: 24%
SBK1
  %Inh: 14%
SGK2
  %Inh: 2%
SGK3
  %Inh: 1%
SGK
  %Inh: 0%
SIK2
  %Inh: 4%
SIK
  %Inh: 2%
SLK
  %Inh: 58%

## Cn1ccc2ncnc(Oc3ccc(NC(=O)Nc4ccnc(C(F)(F)F)c4)c(Cl)c3)c21
[1]
  %Inh: 0%
[2]
  %Inh: 7%
[3]
  %Inh: 3%
[4]
  %Inh: 7%
[5]
  %Inh: 0%
[6]
  %Inh: 9%
[7]
  %Inh: 0%
[8]
  %Inh: 35%
[9]
  %Inh: 0%
[10]
  %Inh: 1%
[11]
  %Inh: 0%
[12]
  %Inh: 2%
S6K1
  %Inh: 0%
SBK1
  %Inh: 0%
SGK2
  %Inh: 10%
SGK3
  %Inh: 0%
SGK
  %Inh: 9%
SIK2
  %Inh: 8%
SIK
  %Inh: 4%
SLK
  %Inh: 10%

## OCCn1cc(-c2cnc3nnn(Cc4ccc5ncccc5c4)c3n2)cn1
[1]
  %Inh: 1%
[2]
  %Inh: 0%
[3]
  %Inh: 0%
[4]
  %Inh: 2%
[5]
  %Inh: 9%
[6]
  %Inh: 0%
[7]
  %Inh: 0%
[8]
  %Inh: 0%
[9]
  %Inh: 0%
[10]
  %Inh: 0%
[11]
  %Inh: 0%
[12]
  %Inh: 1%
S6K1
  %Inh: 0%
SBK1
  %Inh: 0%
SGK2
  %Inh: 0%
SGK3
  %Inh: 15%
SGK
  %Inh: 0%
SIK2
  %Inh: 0%
SIK
  %Inh: 0%
SLK
  %Inh: 0%

## CS(=O)(=O)c1cccc(CNc2nc(Nc3ccc4c(c3)[C@@H]3C[C@@H]4CNC3=O)ncc2C(F)(F)F)c1
[1]
  %Inh: 33%
[2]
  %Inh: 0%
[3]
  %Inh: 0%
[4]
  %Inh: 46%
[5]
  %Inh: 66%
[6]
  %Inh: 7%
[7]
  %Inh: 84%
[8]
  %Inh: 0%
[9]
  %Inh: 85%
[10]
  %Inh: 13%
[11]
  %Inh: 73%
[12]
  %Inh: 5%
S6K1
  %Inh: 0%
SBK1
  %Inh: 81%
SGK2
  %Inh: 0%
SGK3
  %Inh: 25%
SGK
  %Inh: 43%
SIK2
  %Inh: 47%
SIK
  %Inh: 45%
SLK
  %Inh: 98.2%

## Cc1ccc2c(-c3ccnc(Nc4ccc(C(F)(F)F)cc4)n3)cnn2n1 [GW819776]
[1]
  %Inh: 28%
[2]
  %Inh: 0%
[3]
  %Inh: 0%
[4]
  %Inh: 0%
[5]
  %Inh: 19%
[6]
  %Inh: 8%
[7]
  %Inh: 53%
[8]
  %Inh: 0%
[9]
  %Inh: 0%
[10]
  %Inh: 7%
[11]
  %Inh: 23%
[12]
  %Inh: 0%
S6K1
  %Inh: 29%
SBK1
  %Inh: 8%
SGK2
  %Inh: 0%
SGK3
  %Inh: 0%
SGK
  %Inh: 9%
SIK2
  %Inh: 2%
SIK
  %Inh: 0%
SLK
  %Inh: 21%

## Cc1ccn2nc(-c3ccc(F)cc3)c(-c3ccncc3)c2c1.Cl [GW457859]
[1]
  %Inh: 0%
[2]
  %Inh: 0%
[3]
  %Inh: 44%
[4]
  %Inh: 27%
[5]
  %Inh: 0%
[6]
  %Inh: 44%
[7]
  %Inh: 0%
[8]
  %Inh: 0%
[9]
  %Inh: 0%
[10]
  %Inh: 24%
[11]
  %Inh: 0%
[12]
  %Inh: 85%
S6K1
  %Inh: 1%
SBK1
  %Inh: 10%
SGK2
  %Inh: 0%
SGK3
  %Inh: 5%
SGK
  %Inh: 22%
SIK2
  %Inh: 0%
SIK
  %Inh: 0%
SLK
  %Inh: 2%

## COc1cccc(OC)c1C(=O)Nc1cccc(-c2nn3ccccc3c2-c2ccnc(Nc3cccc(F)c3)n2)c1 [GSK361065]
[1]
  %Inh: 8%
[2]
  %Inh: 14%
[3]
  %Inh: 0%
[4]
  %Inh: 0%
[5]
  %Inh: 36%
[6]
  %Inh: 0%
[7]
  %Inh: 0%
[8]
  %Inh: 13%
[9]
  %Inh: 6%
[10]
  %Inh: 15%
[11]
  %Inh: 0%
[12]
  %Inh: 12%
S6K1
  %Inh: 0%
SBK1
  %Inh: 0%
SGK2
  %Inh: 26%
SGK3
  %Inh: 65%
SGK
  %Inh: 18%
SIK2
  %Inh: 0%
SIK
  %Inh: 25%
SLK
  %Inh: 41%

## CS(=O)c1ccc(-c2coc3ccc(-c4n[nH]c(=O)o4)cc23)cc1 (centres unmarked)
[1]
  %Inh: 26%
[2]
  %Inh: 85%
[3]
  %Inh: 13%
[4]
  %Inh: 14%
[5]
  %Inh: 0%
[6]
  %Inh: 36%
[7]
  %Inh: 13%
[8]
  %Inh: 0%
[9]
  %Inh: 9%
[10]
  %Inh: 28%
[11]
  %Inh: 6%
[12]
  %Inh: 27%
S6K1
  %Inh: 3%
SBK1
  %Inh: 85%
SGK2
  %Inh: 12%
SGK3
  %Inh: 15%
SGK
  %Inh: 31%
SIK2
  %Inh: 11%
SIK
  %Inh: 2%
SLK
  %Inh: 9%

## c1ccc(Oc2ccc(Nc3ccnc4ccc(-c5ccccn5)cc34)cc2)cc1 [GW407034]
[1]
  %Inh: 11%
[2]
  %Inh: 0%
[3]
  %Inh: 3%
[4]
  %Inh: 0%
[5]
  %Inh: 10%
[6]
  %Inh: 0%
[7]
  %Inh: 7%
[8]
  %Inh: 8%
[9]
  %Inh: 19%
[10]
  %Inh: 0%
[11]
  %Inh: 4%
[12]
  %Inh: 14%
S6K1
  %Inh: 2%
SBK1
  %Inh: 60%
SGK2
  %Inh: 0%
SGK3
  %Inh: 0%
SGK
  %Inh: 0%
SIK2
  %Inh: 0%
SIK
  %Inh: 0%
SLK
  %Inh: 10%

## CCNCC(Cc1ccccc1)NC(=O)c1cc(Br)c(-c2ccnc3[nH]ccc23)s1.Cl.Cl (centres unmarked) [GSK1383280]
[1]
  %Inh: 67%
[2]
  %Inh: 21%
[3]
  %Inh: 43%
[4]
  %Inh: 22%
[5]
  %Inh: 21%
[6]
  %Inh: 18%
[7]
  %Inh: 42%
[8]
  %Inh: 0%
[9]
  %Inh: 10%
[10]
  %Inh: 1%
[11]
  %Inh: 33%
[12]
  %Inh: 18%
S6K1
  %Inh: 67%
SBK1
  %Inh: 70%
SGK2
  %Inh: 9%
SGK3
  %Inh: 82%
SGK
  %Inh: 65%
SIK2
  %Inh: 0%
SIK
  %Inh: 0%
SLK
  %Inh: 0%

## Cc1ccc(C(=O)Nc2ccc(Oc3ccc4nc(NC(=O)C5CC5)cn4c3)c(F)c2)c(=O)n1-c1ccccc1
[1]
  %Inh: 22%
[2]
  %Inh: 0%
[3]
  %Inh: 0%
[4]
  %Inh: 0%
[5]
  %Inh: 0%
[6]
  %Inh: 0%
[7]
  %Inh: 0%
[8]
  %Inh: 37%
[9]
  %Inh: 22%
[10]
  %Inh: 2%
[11]
  %Inh: 0%
[12]
  %Inh: 0%
S6K1
  %Inh: 9%
SBK1
  %Inh: 0%
SGK2
  %Inh: 0%
SGK3
  %Inh: 0%
SGK
  %Inh: 0%
SIK2
  %Inh: 19%
SIK
  %Inh: 94.9%
SLK
  %Inh: 79%

## CCn1c(-c2nonc2N)nc2cncc(Br)c21 [SB-738004]
[1]
  %Inh: 3%
[2]
  %Inh: 86%
[5]
  %Inh: 0%
[6]
  %Inh: 38%
[7]
  %Inh: 50%
[8]
  %Inh: 27%
[9]
  %Inh: 9%
[10]
  %Inh: 6%
[11]
  %Inh: 64%
[12]
  %Inh: 29%
S6K1
  %Inh: 45%
SBK1
  %Inh: 8%
SGK2
  %Inh: 0%
SGK3
  %Inh: 66%
SGK
  %Inh: 45%
SIK2
  %Inh: 7%
SIK
  %Inh: 15%
SLK
  %Inh: 0%
